Assay results published in ChEMBL document CHEMBL1961873, “Compounds: GSK PKIS; Assays: Nanosyn kinase panel” (2012).
Several values for one entry are separate records, joined by “and”; a condition that tells them apart may be missing. Equal values may be shown once.

Tests used:
[1] = molecular target: T1, Serine/threonine-protein kinase Nek9 (Homo sapiens) (UniProt Q8TD19); details: at 1 µM;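 further: each value is a mean percent inhibition of NEK9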
T1 sequence (whole entry): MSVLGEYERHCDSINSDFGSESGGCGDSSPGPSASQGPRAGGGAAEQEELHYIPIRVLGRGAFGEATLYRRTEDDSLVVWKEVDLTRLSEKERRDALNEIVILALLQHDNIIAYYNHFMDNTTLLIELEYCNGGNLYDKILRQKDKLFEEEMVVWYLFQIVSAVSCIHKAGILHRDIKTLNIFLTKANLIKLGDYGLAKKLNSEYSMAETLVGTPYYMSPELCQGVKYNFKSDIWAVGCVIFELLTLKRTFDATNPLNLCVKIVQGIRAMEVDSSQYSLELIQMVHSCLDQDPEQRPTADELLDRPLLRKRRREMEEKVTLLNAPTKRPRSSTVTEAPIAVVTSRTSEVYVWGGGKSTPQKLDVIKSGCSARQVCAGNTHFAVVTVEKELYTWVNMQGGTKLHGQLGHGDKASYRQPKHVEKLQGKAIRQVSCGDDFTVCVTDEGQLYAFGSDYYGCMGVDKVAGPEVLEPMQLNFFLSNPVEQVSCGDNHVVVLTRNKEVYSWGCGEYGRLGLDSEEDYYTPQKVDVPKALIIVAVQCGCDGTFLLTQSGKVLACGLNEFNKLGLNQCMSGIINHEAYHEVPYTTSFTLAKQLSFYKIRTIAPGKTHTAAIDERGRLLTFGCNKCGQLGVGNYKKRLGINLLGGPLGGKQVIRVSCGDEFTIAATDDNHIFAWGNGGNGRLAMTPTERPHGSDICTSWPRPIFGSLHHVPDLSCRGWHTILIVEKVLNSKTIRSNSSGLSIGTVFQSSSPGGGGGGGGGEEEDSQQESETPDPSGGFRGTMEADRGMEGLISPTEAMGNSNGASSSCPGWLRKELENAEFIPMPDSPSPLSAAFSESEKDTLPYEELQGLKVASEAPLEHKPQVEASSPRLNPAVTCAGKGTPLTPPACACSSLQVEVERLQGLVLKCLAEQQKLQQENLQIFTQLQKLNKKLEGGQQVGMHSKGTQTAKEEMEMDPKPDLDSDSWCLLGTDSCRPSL

[2] = molecular target: Serine/threonine-protein kinase PLK1 (Homo sapiens) (UniProt P53350); details: at 0.1 µM
[3] = molecular target: Serine/threonine-protein kinase PLK1 (Homo sapiens) (UniProt P53350); details: at 1 µM
[4] = molecular target: T2, Dual specificity protein kinase TTK (Homo sapiens) (UniProt P33981); details: at 0.1 µM
T2 sequence (whole entry): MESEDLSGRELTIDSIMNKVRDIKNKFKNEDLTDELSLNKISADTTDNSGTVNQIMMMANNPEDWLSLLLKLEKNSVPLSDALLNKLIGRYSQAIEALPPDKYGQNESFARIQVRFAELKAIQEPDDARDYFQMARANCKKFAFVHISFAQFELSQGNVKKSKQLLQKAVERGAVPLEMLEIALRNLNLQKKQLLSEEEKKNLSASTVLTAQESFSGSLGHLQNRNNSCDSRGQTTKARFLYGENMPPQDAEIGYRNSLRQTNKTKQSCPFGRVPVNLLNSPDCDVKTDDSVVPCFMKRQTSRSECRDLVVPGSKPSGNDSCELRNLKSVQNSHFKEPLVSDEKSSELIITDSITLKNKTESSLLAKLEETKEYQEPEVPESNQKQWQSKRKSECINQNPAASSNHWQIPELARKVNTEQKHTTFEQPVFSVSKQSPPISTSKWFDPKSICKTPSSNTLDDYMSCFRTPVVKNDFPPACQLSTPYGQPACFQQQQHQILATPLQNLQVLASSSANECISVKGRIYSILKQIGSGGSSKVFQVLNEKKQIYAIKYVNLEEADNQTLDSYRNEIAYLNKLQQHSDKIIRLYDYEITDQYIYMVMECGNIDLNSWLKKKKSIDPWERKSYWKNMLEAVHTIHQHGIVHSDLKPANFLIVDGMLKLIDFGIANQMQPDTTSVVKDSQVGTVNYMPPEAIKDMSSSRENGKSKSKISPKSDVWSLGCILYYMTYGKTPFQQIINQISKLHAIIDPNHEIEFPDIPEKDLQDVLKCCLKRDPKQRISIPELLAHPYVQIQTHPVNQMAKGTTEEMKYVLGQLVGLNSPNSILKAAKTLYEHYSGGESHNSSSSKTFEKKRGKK

[5] = test system: T3, Receptor-type tyrosine-protein kinase FLT3 (Homo sapiens), P36888 [D835Y]; details: at 1 µM
T3 sequence (whole entry): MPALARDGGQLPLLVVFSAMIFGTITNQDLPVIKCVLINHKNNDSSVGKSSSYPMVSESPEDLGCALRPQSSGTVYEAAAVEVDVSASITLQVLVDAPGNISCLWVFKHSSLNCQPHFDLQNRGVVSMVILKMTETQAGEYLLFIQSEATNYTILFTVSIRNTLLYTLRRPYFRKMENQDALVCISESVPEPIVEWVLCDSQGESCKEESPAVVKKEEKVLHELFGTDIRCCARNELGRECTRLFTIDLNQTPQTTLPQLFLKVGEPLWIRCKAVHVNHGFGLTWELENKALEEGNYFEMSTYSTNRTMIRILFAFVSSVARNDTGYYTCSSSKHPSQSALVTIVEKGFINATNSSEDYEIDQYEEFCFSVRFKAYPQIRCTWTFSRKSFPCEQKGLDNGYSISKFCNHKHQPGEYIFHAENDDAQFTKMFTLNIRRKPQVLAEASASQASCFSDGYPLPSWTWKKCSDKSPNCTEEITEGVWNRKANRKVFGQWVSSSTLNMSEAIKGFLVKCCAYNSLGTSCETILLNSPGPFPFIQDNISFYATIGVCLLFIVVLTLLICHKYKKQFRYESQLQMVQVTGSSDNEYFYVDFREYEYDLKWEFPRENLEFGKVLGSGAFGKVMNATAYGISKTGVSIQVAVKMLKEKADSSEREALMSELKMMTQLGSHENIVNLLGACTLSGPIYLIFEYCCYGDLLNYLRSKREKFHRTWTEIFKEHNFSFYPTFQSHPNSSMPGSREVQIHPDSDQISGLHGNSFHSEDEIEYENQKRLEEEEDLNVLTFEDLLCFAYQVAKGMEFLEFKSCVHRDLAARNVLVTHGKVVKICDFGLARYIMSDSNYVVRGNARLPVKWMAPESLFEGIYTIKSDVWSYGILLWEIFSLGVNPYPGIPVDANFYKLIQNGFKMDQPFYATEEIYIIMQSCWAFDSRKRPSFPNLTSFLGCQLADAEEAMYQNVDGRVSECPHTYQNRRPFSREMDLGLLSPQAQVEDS

[6] = molecular target: Vascular endothelial growth factor receptor 3 (Homo sapiens) (UniProt P35916); details: at 0.1 µM
[7] = molecular target: Vascular endothelial growth factor receptor 3 (Homo sapiens) (UniProt P35916); details: at 1 µM
[8] = molecular target: Macrophage colony-stimulating factor 1 receptor (Homo sapiens) (UniProt P07333); details: at 0.1 µM
[9] = molecular target: Macrophage colony-stimulating factor 1 receptor (Homo sapiens) (UniProt P07333); details: at 1 µM
[10] = molecular target: Tyrosine-protein kinase Fyn (Homo sapiens) (UniProt P06241); details: at 0.1 µM
[11] = molecular target: Tyrosine-protein kinase Fyn (Homo sapiens) (UniProt P06241); details: at 1 µM
[12] = molecular target: Tyrosine-protein kinase HCK (Homo sapiens) (UniProt P08631); details: at 0.1 µM
[13] = molecular target: Tyrosine-protein kinase HCK (Homo sapiens) (UniProt P08631); details: at 1 µM
[14] = molecular target: Insulin-like growth factor 1 receptor (Homo sapiens) (UniProt P08069); details: at 0.1 µM
[15] = molecular target: Insulin-like growth factor 1 receptor (Homo sapiens) (UniProt P08069); details: at 1 µM
[16] = molecular target: Insulin receptor (Homo sapiens) (UniProt P06213); details: at 0.1 µM
[17] = molecular target: Insulin receptor (Homo sapiens) (UniProt P06213); details: at 1 µM
[18] = molecular target: Insulin receptor-related protein (Homo sapiens) (UniProt P14616); details: at 0.1 µM
[19] = molecular target: Insulin receptor-related protein (Homo sapiens) (UniProt P14616); details: at 1 µM
[20] = molecular target: T4, Tyrosine-protein kinase ITK/TSK (Homo sapiens) (UniProt Q08881); details: at 0.1 µM;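 further: mean percent inhibition of ITK from the GSK PKIS screen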
T4 sequence (whole entry): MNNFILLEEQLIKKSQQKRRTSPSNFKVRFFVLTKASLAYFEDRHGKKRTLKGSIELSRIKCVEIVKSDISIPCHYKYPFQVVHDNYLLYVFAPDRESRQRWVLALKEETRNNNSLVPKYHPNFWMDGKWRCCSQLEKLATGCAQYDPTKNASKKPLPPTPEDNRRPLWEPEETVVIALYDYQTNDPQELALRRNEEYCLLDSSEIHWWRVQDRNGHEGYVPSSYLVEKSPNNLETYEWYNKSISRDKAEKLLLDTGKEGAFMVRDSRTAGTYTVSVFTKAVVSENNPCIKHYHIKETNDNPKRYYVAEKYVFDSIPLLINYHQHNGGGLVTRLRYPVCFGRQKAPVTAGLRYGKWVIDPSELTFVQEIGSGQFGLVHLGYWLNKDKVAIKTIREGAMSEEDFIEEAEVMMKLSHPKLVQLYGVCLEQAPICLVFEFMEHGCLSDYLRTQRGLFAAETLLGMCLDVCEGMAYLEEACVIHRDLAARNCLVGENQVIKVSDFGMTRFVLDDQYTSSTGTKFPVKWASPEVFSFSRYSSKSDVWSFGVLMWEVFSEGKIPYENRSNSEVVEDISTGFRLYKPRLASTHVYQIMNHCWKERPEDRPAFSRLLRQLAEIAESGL

Serine/threonine-protein kinase PLK1 (Homo sapiens), sequence (P53350 whole entry): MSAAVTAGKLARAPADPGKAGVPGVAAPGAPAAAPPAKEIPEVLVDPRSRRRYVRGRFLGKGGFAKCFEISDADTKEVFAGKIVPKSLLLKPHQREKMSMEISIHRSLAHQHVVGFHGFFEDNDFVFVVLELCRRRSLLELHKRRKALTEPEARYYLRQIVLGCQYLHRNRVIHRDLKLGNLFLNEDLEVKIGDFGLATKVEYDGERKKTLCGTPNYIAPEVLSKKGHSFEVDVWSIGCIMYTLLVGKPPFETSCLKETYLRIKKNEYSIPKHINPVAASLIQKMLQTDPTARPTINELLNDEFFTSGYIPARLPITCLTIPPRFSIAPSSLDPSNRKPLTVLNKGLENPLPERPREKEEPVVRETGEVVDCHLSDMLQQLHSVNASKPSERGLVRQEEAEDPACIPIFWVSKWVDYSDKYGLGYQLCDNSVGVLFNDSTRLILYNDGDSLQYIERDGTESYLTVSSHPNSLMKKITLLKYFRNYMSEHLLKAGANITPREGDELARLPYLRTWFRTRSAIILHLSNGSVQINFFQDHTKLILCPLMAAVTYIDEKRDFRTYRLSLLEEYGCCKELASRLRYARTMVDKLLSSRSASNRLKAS
Insulin receptor (Homo sapiens), sequence (P06213 28-758 limits assumed): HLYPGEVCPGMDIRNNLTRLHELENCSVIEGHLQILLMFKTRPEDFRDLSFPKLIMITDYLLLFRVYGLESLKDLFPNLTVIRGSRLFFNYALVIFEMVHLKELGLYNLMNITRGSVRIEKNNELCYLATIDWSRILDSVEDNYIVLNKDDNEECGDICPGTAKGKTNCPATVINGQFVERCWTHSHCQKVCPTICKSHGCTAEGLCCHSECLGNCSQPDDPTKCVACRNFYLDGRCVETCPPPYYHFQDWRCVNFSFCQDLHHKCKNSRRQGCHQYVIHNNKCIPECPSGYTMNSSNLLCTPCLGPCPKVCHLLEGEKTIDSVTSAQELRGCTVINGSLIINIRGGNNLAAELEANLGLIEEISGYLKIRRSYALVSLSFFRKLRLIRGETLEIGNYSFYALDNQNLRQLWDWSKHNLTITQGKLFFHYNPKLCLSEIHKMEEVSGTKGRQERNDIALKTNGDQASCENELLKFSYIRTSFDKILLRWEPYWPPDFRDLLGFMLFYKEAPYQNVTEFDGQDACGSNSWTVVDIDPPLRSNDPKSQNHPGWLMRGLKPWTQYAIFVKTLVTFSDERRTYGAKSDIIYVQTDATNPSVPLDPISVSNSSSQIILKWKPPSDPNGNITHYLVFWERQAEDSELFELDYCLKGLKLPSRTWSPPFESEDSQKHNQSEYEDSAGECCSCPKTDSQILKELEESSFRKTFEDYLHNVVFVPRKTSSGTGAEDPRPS
Insulin receptor (Homo sapiens), sequence (P06213 763-1382 limits assumed): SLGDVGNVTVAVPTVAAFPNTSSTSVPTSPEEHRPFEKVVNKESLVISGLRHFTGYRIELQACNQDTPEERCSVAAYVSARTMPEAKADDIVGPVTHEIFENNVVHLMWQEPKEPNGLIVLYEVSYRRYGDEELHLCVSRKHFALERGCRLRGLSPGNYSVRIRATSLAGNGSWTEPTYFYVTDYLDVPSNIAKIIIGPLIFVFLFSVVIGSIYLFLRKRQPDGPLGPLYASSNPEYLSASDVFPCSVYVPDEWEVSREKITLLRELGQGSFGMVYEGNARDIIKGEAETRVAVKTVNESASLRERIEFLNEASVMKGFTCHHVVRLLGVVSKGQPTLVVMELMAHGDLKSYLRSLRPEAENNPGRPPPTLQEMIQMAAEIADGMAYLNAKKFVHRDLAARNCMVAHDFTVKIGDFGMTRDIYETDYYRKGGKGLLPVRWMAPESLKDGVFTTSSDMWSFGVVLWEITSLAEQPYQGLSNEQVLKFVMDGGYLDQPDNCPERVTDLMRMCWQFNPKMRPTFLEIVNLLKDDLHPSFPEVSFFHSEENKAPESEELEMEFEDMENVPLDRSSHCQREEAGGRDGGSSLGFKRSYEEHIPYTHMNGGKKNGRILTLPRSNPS
Vascular endothelial growth factor receptor 3 (Homo sapiens), sequence (P35916 whole entry): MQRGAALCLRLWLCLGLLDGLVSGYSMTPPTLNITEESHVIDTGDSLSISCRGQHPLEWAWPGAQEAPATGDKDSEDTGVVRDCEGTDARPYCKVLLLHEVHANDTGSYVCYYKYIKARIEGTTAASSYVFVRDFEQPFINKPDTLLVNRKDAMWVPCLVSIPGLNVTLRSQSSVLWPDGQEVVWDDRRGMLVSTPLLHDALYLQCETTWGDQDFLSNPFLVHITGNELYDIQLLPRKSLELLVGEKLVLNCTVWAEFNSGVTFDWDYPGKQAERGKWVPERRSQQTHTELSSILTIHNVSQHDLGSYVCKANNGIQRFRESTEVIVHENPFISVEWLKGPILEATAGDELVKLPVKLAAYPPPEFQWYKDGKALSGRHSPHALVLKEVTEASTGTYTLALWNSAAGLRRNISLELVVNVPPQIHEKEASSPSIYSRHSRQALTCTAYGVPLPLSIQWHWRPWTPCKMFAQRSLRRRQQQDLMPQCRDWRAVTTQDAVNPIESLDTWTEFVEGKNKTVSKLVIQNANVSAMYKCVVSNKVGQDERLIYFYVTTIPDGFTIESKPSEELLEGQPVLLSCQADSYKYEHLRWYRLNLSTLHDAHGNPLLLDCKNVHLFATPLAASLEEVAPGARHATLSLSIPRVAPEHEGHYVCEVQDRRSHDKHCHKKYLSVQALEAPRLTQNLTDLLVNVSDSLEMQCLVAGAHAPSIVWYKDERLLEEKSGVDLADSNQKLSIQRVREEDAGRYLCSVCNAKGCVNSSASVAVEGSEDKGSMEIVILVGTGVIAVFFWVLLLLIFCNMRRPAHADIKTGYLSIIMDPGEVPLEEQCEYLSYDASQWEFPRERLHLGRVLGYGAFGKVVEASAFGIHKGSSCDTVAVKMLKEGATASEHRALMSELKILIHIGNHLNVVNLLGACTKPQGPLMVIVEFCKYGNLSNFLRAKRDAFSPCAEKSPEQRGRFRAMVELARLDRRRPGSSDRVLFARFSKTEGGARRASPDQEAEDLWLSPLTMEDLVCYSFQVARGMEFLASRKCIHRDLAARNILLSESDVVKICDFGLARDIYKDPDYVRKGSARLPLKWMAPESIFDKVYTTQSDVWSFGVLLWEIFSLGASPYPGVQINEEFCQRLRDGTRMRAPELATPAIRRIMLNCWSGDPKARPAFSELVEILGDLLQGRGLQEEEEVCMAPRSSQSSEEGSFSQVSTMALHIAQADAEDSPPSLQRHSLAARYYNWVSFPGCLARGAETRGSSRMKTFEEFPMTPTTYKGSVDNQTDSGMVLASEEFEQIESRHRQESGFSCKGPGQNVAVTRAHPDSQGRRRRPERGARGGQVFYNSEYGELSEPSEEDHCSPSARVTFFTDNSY
Insulin receptor-related protein (Homo sapiens), sequence (P14616 27-742 limits assumed): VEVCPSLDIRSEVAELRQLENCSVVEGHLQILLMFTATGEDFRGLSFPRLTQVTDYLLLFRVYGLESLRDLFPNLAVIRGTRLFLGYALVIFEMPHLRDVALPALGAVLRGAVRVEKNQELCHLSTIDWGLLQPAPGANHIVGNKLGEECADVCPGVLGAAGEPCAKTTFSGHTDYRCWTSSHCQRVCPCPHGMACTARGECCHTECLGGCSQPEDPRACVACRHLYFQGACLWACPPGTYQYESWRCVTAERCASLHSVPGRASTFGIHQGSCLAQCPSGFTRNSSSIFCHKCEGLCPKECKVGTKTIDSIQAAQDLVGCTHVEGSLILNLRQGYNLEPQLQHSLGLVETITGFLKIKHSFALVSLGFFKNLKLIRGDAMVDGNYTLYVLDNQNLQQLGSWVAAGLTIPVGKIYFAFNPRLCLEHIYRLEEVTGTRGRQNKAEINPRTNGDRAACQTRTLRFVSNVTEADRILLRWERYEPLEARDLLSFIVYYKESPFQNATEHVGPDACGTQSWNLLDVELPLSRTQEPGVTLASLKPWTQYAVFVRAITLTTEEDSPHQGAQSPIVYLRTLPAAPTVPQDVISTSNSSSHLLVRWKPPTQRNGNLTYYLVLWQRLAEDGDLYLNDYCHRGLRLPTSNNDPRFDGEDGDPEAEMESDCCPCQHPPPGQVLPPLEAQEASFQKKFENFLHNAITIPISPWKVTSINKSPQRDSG
Insulin receptor-related protein (Homo sapiens), sequence (P14616 747-1297 limits assumed): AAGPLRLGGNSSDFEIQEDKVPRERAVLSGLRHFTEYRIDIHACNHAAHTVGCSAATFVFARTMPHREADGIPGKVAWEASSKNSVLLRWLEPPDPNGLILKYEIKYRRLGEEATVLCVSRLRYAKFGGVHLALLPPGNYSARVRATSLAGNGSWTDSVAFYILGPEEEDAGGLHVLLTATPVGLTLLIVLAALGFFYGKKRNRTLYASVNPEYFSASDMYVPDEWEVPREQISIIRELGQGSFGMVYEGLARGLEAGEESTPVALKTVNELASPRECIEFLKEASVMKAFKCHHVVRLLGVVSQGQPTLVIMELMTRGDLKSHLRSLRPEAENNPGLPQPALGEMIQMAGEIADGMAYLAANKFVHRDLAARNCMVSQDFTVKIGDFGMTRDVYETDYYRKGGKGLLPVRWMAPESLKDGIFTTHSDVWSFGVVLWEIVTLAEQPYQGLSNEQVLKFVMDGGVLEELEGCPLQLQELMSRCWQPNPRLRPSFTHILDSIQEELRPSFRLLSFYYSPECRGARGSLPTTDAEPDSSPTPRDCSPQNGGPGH

| Structure (SMILES) | inhibition [1] | inhibition [2] | inhibition [3] | inhibition [4] | inhibition [5] | inhibition [6] | inhibition [7] | inhibition [8] | inhibition [9] | inhibition [10] | inhibition [11] | inhibition [12] | inhibition [13] | inhibition [14] | inhibition [15] | inhibition [16] | inhibition [17] | inhibition [18] | inhibition [19] | inhibition [20] |
| --- | --- | --- | --- | --- | --- | --- | --- | --- | --- | --- | --- | --- | --- | --- | --- | --- | --- | --- | --- | --- |
| CN1CCN(Cc2ccc(-c3cc4ncnc(Nc5ccc(OCc6cccc(F)c6)c(Cl)c5)c4s3)o2)CC1 | 5.83% and 18% | 3.39% and 1.18% | 2.38% and 4.14% | 6.58% and 12.2% | -2.05% and 1.99% | 2.97% and 4.96% | 3.14% and 8.22% | 3.64% and 7.74% | 27.9% and 35.8% | 2.24% and 2.04% | 9.29% and 9.99% | 3.14% and 4.38% | 7.61% and 13.1% | -0.2% and 3.7% | 1.01% and 6.72% | 2.51% and 7.21% | 3.07% and 7.9% | 1.81% and 2.44% | 3.22% and 4.36% | 1.02% and 2.31% |
| CS(=O)(=O)CCNCc1ccc(-c2ccc3ncnc(Nc4ccc(OCc5ccccc5)cc4)c3c2)o1 | 15.5% | 3.64% | 3.52% | 5.7% | -0.67% | -0.25% | 4.64% | 1.81% | 6.19% | 1.87% | 14.9% | 7.13% | 14.3% | 1.22% | 2.03% | -0.92% | 2.86% | 1.91% | 2.07% | 0.71% |
| c1ccc(-c2n[nH]cc2-c2ccnc(-c3ccc(OCCn4ccnc4)cc3)c2)nc1 | 2.33% | 1.2% | 2.17% | 3.26% | 5.27% | 5.33% | 16.4% | 2.61% | 11.8% | 2.86% | 7.07% | 1.8% | 9.8% | 6.59% | 2.24% | 2.91% | 2.56% | -0.75% | -0.28% | 0.01% |
| Fc1ccc(Nc2nccc(-c3c(-c4ccc(C(F)(F)F)cc4)nn4ncccc34)n2)cc1F | 1.67% | 2.18% | 2.92% | 7.64% | -2.39% | 0.19% | -1.91% | 2.64% | 6.66% | 0.1% | 2.19% | 4.54% | 7.92% | 1.9% | 4.26% | 4.61% | 3.27% | 3.45% | 2.2% | 1.45% |
| CN1CCC(C(=O)Nc2n[nH]c3nc(-c4ccc(O)cc4)c(Br)cc23)CC1 | 13.7% and 6.47% | 6% and 2.01% | 2.87% and 3.17% | 16.1% and 0.86% | 1.05% and 6.99% | -8.86% and 1.93% | 2.2% | -1.7% and 0.14% | 0.92% and 5.04% | 0.13% and 0.97% | 2.18% and 4.52% | 3.06% and 2.78% | 6.08% and 4.64% | -4.96% and 3.55% | -5.49% and 3.41% | 5.36% and 4.34% | 4.73% and 6.55% | 2.54% and -0.17% | 2.5% and 1.64% | -2.09% and 0.57% |
| CS(=O)(=O)Nc1ccc(-c2ccc3c(NC(=O)C4CC4)n[nH]c3c2)cc1 | -0.22% | 4.12% | 4.87% | 7.49% | 3.86% | -0.12% | 2.39% | 1.7% | 3.16% | 0.67% | 2.5% | 5.35% | 8.62% | 7.15% | 5.41% | 4.13% | 5.66% | 3.14% | 2.41% | 1.56% |
| NS(=O)(=O)c1ccc(N/N=C2\C(=O)Nc3cccc(CCc4ccncc4)c32)cc1 | -6.07% | -0.07% | 1.59% | 20.8% | 64% | 30.1% | 47.9% | 39.9% | 46.2% | 2.64% | 4.54% | 2.52% | 6.49% | 1.21% | 1.06% | 4.32% | 5.06% | -0.57% | 0.48% | 0.79% |
